According to PubChem BioAssay (Tox21):
A number with no mark means an inactive call. Inconclusive results are not listed. Entries that show only a call come without a potency. The source made the active and inactive calls. Unless noted, the call rests on the fitted dose curve; in most records, active means well fitted curve in the direction sought with a large enough effect in the repeat runs; inconclusive means weak or mixed curves; inactive means no such curve, though single readings can be large; an effect the other way counts as inactive or inconclusive.

Assays:
[1] = A CellTox Green Cytotoxicity Assay to monitor cytotoxicity in HepG2 cells - 8 hour (AID 1224890); further: nearly all actives have a fitted effect of over 45% in size; further: potency means the concentration at half of the fitted maximal effect
How it was run: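 First, HepG2 cells (600/well) mixed with reagent were plated; second, after 5 h at 37 C they received compounds via pintool; third, fluorescence was measured at 0 h through 40 h at 8 h intervals.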

[2] = qHTS assay to identify small molecule antagonists of the androgen receptor (AR) signaling pathway using the MDA cell line in the presence of 0.5 nM R1881 - cell viability counter screen (AID 1259242); further: nearly all actives have a fitted effect of over 45% in size; further: potency means the concentration at half of the fitted maximal effect
How it was run: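 qHTS format. MDA-kb2 (MMTV-luc, AR/GR responsive) + cpd + 0.5 nM R1881 final, 16 hr 37C/0% CO2 → CellTiter-Fluor 30 min → fluorescence intensity.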

[3] = target: Androgen receptor (Homo sapiens) (UniProt P10275); experiment: qHTS assay to identify small molecule antagonists of the androgen receptor (AR) signaling pathway using the MDA cell line in the presence of 0.5 nM R1881 (AID 1259243); further: nearly all actives have a fitted effect of over 50% in size; further: potency means the concentration at half of the fitted maximal effect
Androgen receptor (Homo sapiens), sequence (P10275 whole entry, looked up): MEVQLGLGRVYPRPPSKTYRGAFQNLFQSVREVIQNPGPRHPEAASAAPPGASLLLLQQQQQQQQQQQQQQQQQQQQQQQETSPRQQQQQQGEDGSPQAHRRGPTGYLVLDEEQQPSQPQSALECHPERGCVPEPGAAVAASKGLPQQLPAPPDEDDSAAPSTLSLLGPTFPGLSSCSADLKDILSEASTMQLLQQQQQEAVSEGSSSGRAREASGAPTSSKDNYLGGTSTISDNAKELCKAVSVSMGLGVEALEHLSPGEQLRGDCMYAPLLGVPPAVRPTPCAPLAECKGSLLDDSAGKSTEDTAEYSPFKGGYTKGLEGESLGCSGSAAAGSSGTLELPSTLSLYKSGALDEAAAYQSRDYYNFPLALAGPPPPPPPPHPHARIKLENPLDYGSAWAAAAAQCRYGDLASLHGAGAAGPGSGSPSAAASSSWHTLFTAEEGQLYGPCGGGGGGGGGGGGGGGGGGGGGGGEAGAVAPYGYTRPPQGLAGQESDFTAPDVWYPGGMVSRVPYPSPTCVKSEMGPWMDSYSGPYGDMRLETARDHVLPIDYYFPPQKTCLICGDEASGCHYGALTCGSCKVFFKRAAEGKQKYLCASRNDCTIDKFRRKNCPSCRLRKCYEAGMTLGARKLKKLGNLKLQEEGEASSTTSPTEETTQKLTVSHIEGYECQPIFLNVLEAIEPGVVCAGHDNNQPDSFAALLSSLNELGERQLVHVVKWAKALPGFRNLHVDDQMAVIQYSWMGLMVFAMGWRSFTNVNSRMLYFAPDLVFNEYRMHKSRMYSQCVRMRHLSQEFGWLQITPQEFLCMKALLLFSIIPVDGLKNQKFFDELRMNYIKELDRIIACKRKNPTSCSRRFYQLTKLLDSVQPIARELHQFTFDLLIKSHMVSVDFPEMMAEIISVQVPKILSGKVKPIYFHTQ
How it was run: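 Antagonist mode quantitative HTS in MDA-kb2 MMTV-luciferase cells, agonist R1881 at 0.5 nM final, 16 hr exposure at 37C and 0% CO2, luminescent detection.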

[4] = target: Estrogen receptor (Homo sapiens) (UniProt P03372); experiment: qHTS assay to identify small molecule antagonists of the estrogen receptor alpha (ER-alpha) signaling pathway using the BG1 cell line in the presence of 0.1 nM 17-beta-estradiol (AID 1259244); further: nearly all actives have a fitted effect of over 50% in size; further: potency means the concentration at half of the fitted maximal effect
Estrogen receptor (Homo sapiens), sequence (P03372 whole entry, looked up): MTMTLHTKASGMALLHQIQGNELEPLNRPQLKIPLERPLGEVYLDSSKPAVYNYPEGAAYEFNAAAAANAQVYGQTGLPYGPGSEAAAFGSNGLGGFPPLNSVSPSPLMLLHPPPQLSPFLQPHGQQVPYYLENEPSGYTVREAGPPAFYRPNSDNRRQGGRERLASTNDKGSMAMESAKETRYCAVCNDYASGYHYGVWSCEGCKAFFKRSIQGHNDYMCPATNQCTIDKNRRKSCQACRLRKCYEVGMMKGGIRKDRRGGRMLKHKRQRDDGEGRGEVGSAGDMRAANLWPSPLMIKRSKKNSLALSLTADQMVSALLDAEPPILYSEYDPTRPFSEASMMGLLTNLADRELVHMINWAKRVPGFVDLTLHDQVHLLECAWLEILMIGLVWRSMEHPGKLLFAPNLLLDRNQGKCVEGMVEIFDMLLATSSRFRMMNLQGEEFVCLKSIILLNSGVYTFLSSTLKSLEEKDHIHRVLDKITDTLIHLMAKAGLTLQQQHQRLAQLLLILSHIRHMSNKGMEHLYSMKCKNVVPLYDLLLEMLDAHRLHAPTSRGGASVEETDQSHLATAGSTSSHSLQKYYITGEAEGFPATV
How it was run: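 Reporter is a stably transfected luciferase under four estrogen responsive elements in VM7Luc4E2 cells expressing native full-length ER-alpha; inhibition of 0.1 nM (final) 17beta-estradiol-driven signal over 22 h is read by luminescence.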

[5] = qHTS assay to identify small molecule HDAC inhibitors (AID 1259364); further: potency means the concentration at half of the fitted maximal effect;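 further: wild-type HCT-116 cells with endogenous class I/II HDAC activity; nearly all actives have a fitted effect of over 45% in size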
How it was run: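 Quantitative high-throughput format: overnight-seeded HCT-116 cells got compounds for 2 hr at 37C; HDAC-Glo I/II reagent added, 30 min RT, luminescence measured.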

[6] = qHTS assay to identify small molecule HDAC inhibitors - cell viability counter screen (AID 1259365); further: series mostly up to about 92 µM; nearly all actives have a fitted effect of over 50% in size
How it was run: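 Viability readout: CellTiter-Glo luminescence. Wild-type HCT-116 cells, 2hr compound treatment following overnight attachment at 37 C.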

[7] = qHTS assay to identify small molecule agonists of the sonic hedgehog signaling (Shh) pathway - cell viability counter screen (AID 1259366); further: nearly all actives have a fitted effect of over 50% in size; further: potency means the concentration at half of the fitted maximal effect
How it was run: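 Viability measured fluorometrically (CellTiter-Fluor, 1hr, 37C) in 3T3 Gli1-Luc reporter cells after 23hr compound exposure within a 24hr incubation at 37C/5% CO2.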

[8] = qHTS assay to identify small molecule antagonists of the sonic hedgehog signaling (Shh) pathway - cell viability counter screen (AID 1259367); further: nearly all actives have a fitted effect of over 55% in size; further: potency means the concentration at half of the fitted maximal effect
How it was run: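 Cytotoxicity was assessed in parallel with Shh reporter activity by measuring live-cell protease fluorescence (CellTiter-Fluor) in NIH/3T3 cells stably carrying Gli1-Luc, treated with compound under conditioned medium stimulation for 23 hr plus 1 hr reagent incubation.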

[9] = qHTS assay to identify small molecule antagonists of the estrogen receptor alpha (ER-alpha) signaling pathway using the BG1 cell line in the presence of 0.1 nM 17-beta-estradiol - cell viability counter screen (AID 1259241); further: nearly all actives have a fitted effect of over 40% in size; further: potency means the concentration at half of the fitted maximal effect
How it was run: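 The cell line endogenously expresses full-length ER-alpha and carries four EREs driving luciferase. Cells are cultured 5 days hormone-free, treated 22 hr with compounds and 0.1 nM estradiol, then viability is read by fluorescence.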

[10] = qHTS assay to identify small molecule phospholipidosis (PLD) inducers (AID 1259344; active means well fitted curve in the direction sought with a large enough effect; an effect the other way counts as inactive or inconclusive)
How it was run: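 Cells (HepG2, 900 per well) attach for 4 h, receive LipidTOX Red and compound together, incubate 24 h at 37 C, are fixed 30 min with paraformaldehyde/Hoechst, then imaged at one site per well.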

O=[N+]([O-])c1cc(C2CCCCC2)c(O)c([N+](=O)[O-])c1
Potency [1]: inactive
Potency [2]: 15.3 µM (active)
Potency [3]: 7.67 µM (active)
Potency [4]: 7.67 µM (active)
Potency [5]: inactive
Potency [6]: inactive
Potency [7]: 24.3 µM (active)
Potency [8]: 24.3 µM (active)

Cc1cc2c(OCC(CNC(C)(C)C)OC(=O)c3ccccc3)cccc2[nH]1 (stereo unspecified)
Potency [1]: inactive
Potency [9]: inactive
Potency [4]: inactive
Potency [5]: inactive
Potency [6]: inactive
Potency [7]: inactive
Potency [8]: inactive

CC1CC(C)C(=O)C1=O (stereo unspecified)
Potency [1]: inactive
Potency [9]: inactive
Potency [2]: inactive
Potency [6]: inactive
Potency [7]: inactive
Potency [8]: inactive

CCCCCCNC(=O)n1cc(F)c(=O)[nH]c1=O
Potency [1]: inactive
Potency [9]: inactive
Potency [2]: inactive
Potency [6]: inactive
Potency [7]: inactive
Potency [8]: inactive

Oc1cc2c(cc1O)[C@H]1c3ccc(O)c(O)c3OC[C@@]1(O)C2
Potency [1]: inactive
Potency [9]: 27.6 µM (active)
Potency [5]: 55.1 µM (active)
Potency [6]: inactive
Potency [7]: 27.6 µM (active)
Potency [8]: 27.6 µM (active)

NNC(=O)CP(=O)(c1ccccc1)c1ccccc1
Potency [1]: inactive
Potency [9]: inactive
Potency [2]: inactive
Potency [5]: inactive
Potency [7]: inactive
Potency [8]: inactive

C[C@@H](O)[C@H]1C(=O)N2C(C(=O)O)=C([C@H]3CCCO3)S[C@H]12
Potency [1]: inactive
Potency [2]: inactive
Potency [3]: inactive
Potency [4]: inactive
Potency [5]: inactive
Potency [7]: inactive
Potency [8]: inactive

CCC1NC(=O)c2cc(S(N)(=O)=O)c(Cl)cc2N1 (stereo unspecified)
Potency [1]: inactive
Potency [9]: inactive
Potency [2]: inactive
Potency [6]: inactive
Potency [7]: inactive
Potency [8]: inactive

Cc1cc(C)cc(N)c1
Potency [1]: inactive
Potency [2]: inactive
Potency [3]: inactive
Potency [4]: inactive
Potency [6]: inactive
Potency [7]: inactive
Potency [8]: inactive

Cc1ccc(OC(=O)c2ccccc2O)cc1
Potency [1]: inactive
Potency [9]: inactive
Potency [2]: inactive
Potency [5]: 15.4 µM (active)
Potency [7]: inactive
Potency [8]: inactive

O=c1cc(-c2ccccc2)oc2cc(O)cc(O)c12
Potency [1]: inactive
Potency [2]: inactive
Potency [3]: inactive
Potency [5]: 6.86 µM (active)
Potency [6]: inactive
Potency [7]: 48.6 µM (active)
Potency [8]: 61.1 µM (active)

COc1ccccc1N1CCN(CCCCNC(=O)c2ccc(-c3ccc(C(C)=O)cc3)cc2)CC1
Potency [1]: inactive
Potency [9]: inactive
Potency [5]: inactive
Potency [6]: inactive
Potency [7]: inactive
Potency [8]: inactive

COc1ccccc1NC(=O)c1cc2ccccc2cc1O
Potency [1]: inactive
Potency [2]: inactive
Potency [3]: 30.6 µM (active)
Potency [4]: 43.3 µM (active)
Potency [5]: 24.3 µM (active)
Potency [6]: inactive
Potency [8]: inactive

c1cc(N(CC2CO2)CC2CO2)ccc1Cc1ccc(N(CC2CO2)CC2CO2)cc1 (stereo unspecified)
Potency [9]: inactive
Potency [2]: inactive
Potency [3]: 27.3 µM (active)
Potency [6]: inactive
Potency [7]: 54.5 µM (active)
Potency [8]: 54.5 µM (active)

CCOC(=O)c1ccc(I)cc1
Potency [1]: inactive
Potency [2]: inactive
Potency [4]: inactive
Potency [5]: inactive
Potency [6]: inactive
Potency [7]: inactive
Potency [8]: inactive

CCOC(=O)OC(C)OC(=O)[C@@H]1N2C(=O)[C@@H](NC(=O)[C@H](N)c3ccccc3)[C@H]2SC1(C)C (stereo partly specified)
Potency [1]: inactive
Potency [2]: inactive
Potency [10]: inactive
Potency [5]: inactive
Potency [6]: inactive
Potency [7]: inactive
Potency [8]: inactive

O=C1c2ccccc2C(=O)c2c(O)c(O)cc(O)c21
Potency [1]: inactive
Potency [5]: inactive
Potency [6]: inactive

Cc1ccco1
Potency [1]: inactive
Potency [2]: inactive
Potency [4]: inactive
Potency [5]: inactive
Potency [6]: inactive
Potency [7]: inactive
Potency [8]: inactive

CCCCCC#CC(=O)OC
Potency [1]: inactive
Potency [2]: inactive
Potency [4]: inactive
Potency [5]: inactive
Potency [6]: inactive
Potency [7]: inactive
Potency [8]: inactive

Cc1cccc(N(C)C(=S)Oc2ccc3c(c2)CCC3)c1
Potency [9]: inactive
Potency [2]: inactive
Potency [4]: inactive
PLD induction [10]: -4.02% [at 7.66 µM]
Potency [5]: inactive
Potency [6]: inactive
Potency [7]: inactive
Potency [8]: inactive

CCOC(=O)c1ccccc1C(=C1C=C(Br)C(=O)C(Br)=C1)c1cc(Br)c(O)c(Br)c1
Potency [1]: inactive
Potency [2]: inactive
Potency [4]: inactive
Potency [5]: inactive
Potency [6]: inactive
Potency [7]: inactive
Potency [8]: inactive

CC(=O)c1ccc([N+](=O)[O-])cc1
Potency [1]: inactive
Potency [2]: inactive
Potency [5]: inactive
Potency [6]: inactive
Potency [7]: inactive
Potency [8]: inactive

O=C(Cn1ccnc1[N+](=O)[O-])NCCO
Potency [9]: inactive
Potency [2]: inactive
Potency [3]: inactive
Potency [4]: inactive
Potency [5]: inactive
Potency [6]: inactive
Potency [7]: inactive
Potency [8]: inactive

C=C1C[C@@]23CC[C@H]4[C@@](C)(CCC[C@@]4(C)C(=O)O[C@@H]4O[C@H](CO)[C@@H](O)[C@H](O)[C@H]4O)[C@@H]2CC[C@]1(O[C@@H]1O[C@H](CO)[C@@H](O)[C@H](O[C@@H]2O[C@H](CO)[C@@H](O)[C@H](O)[C@H]2O)[C@H]1O[C@@H]1O[C@H](CO)[C@@H](O)[C@H](O)[C@H]1O)C3
Potency [9]: inactive
Potency [2]: inactive
Potency [3]: inactive
Potency [4]: inactive
Potency [5]: inactive
Potency [6]: inactive
Potency [7]: inactive
Potency [8]: inactive

Cc1cc(O)c(C)c(C)c1O
Potency [9]: inactive
Potency [2]: inactive
Potency [3]: inactive
Potency [4]: inactive
Potency [5]: inactive
Potency [6]: inactive
Potency [7]: inactive
Potency [8]: inactive

Nc1nc2ccc([N+](=O)[O-])cc2s1
Potency [1]: 49 µM (active)
Potency [3]: 6.86 µM (active)
Potency [10]: inactive
Potency [5]: 17.7 µM (active)
Potency [6]: inactive

CC1=C(Br)C(=O)C(Br)=C/C1=C(/c1ccccc1S(=O)(=O)O)c1cc(Br)c(O)c(Br)c1C
Potency [1]: inactive
Potency [2]: 18.6 µM (active)
Potency [7]: 18.6 µM (active)
Potency [8]: 20.8 µM (active)
